Hits are enriched below; roughly 8% of the tested compounds scored in any of these assays.
SARS PLP yeast: qHTS of Yeast-based Assay for SARS-CoV PLP | S. cerevisiae expressing SARS-CoV PLpro, growth rescue | Potency, µM (doses to about 32.9 µM), actives largely listed as activators | 330,000 tested, 0.19% active | AID 485353, 2010; calls by dose curve; also: nearly all actives have a fitted effect of over 55% in size
HCV inh: qHTS Assay for Inhibitors of Hepatitis C Virus (HCV) | 340,000 tested, 3.4% active | Huh7.5.1 HCVcc-Cre infection, luciferase reporter, 44 h | Potency, µM (titrated, usually from 41.8 µM), actives largely listed as inhibitors | AID 651820, 2012; active = well fitted inhibition curve with a large enough effect; inconclusive = small, poorly fitted or top-dose-only effect, or another doubt; inactive = no such curve, though single readings can be large or run the other way
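Compounds are dispensed onto cells plated 4 h earlier at 1,000 per well, with HCVcc-Cre virus (about 0.5 moi) added next. Following 44 h of culture, luminescent signal is measured for 15 sec after 15 min with substrate at room temperature.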
FMDV inh: High Throughput Screening for Foot and Mouth Disease Virus Antivirals | FMDV antiviral cell-based qHTS | Potency, µM (series often up to 57.9 µM), actives largely listed as inhibitors | 410,000 tested, 1.2% active | AID 1159524, 2015; calls by dose curve; tested in HEK293T cells; also: read-out not given here; nearly all actives have a fitted effect of over 45% in size
HCMV inh: qHTS Assay for inhibitors of the human cytomegalovirus (HCMV); activity change, negative = inhibition, % at 57.5 µM; 410,000 tested, 4.5% active; HFF cells, HCMV-luciferase reporter, 72 h; stronger effect = lower value; in the data active = activity change below about -60%; inconclusive = no clear call, values can overlap the other calls; inactive = above about -39%
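Steps: HFFs plated, 16 h 37C; compounds added; HCMV-luciferase added to MOI 1 PFU/cell; 72 h 37C; OneGlo reagent, 5 min room temperature; luminescence read, normalized to controls.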
LASV entry inh: qHTS for Inhibitors of binding or entry into cells for Lassa Virus; 300,000 tested, 1.2% active; Lassa virus pseudotype entry inhibition, cell reporter; Potency, µM (top dose mostly 37.9 µM), usual class: inhibitors; AID 540256, 2011; calls by dose curve; tested in HEK293 cells; also: nearly all actives have a fitted effect of over 50% in size
Marburg entry inh: qHTS for inhibitors of binding or entry into cells for Marburg Virus | Marburg virus pseudotyped entry inhibition, cell reporter | AID 540276, 2011 | 300,000 tested, 1.8% active | Potency, µM (top dose mostly 37.8 µM), most hits filed as inhibitors; calls by dose curve; tested in HEK293 cells
Each line names hits and unclear results; the compound was inactive in the other large screens.

Cc1ccc(OCC(=O)N(C)CC(=O)Nc2ccccc2Cl)c([N+](=O)[O-])n1	HCMV inh -84, LASV entry inh inconclusive, Marburg entry inh inconclusive
Cc1ccc(NC(=O)c2cccc(S(=O)(=O)N(C)c3ccccc3)c2)cc1S(=O)(=O)N1CCOCC1	HCV inh 4µM, FMDV inh inconclusive, HCMV inh -70, LASV entry inh inconclusive, Marburg entry inh inconclusive
Cc1[nH]c2ccccc2c1C(=O)CSc1ccccn1	HCV inh inconclusive, Marburg entry inh inconclusive
COc1ccccc1C(=O)NCC(=O)OC(C)C(=O)NC1CCCCC1C (centres undefined)	none (no result: LASV entry inh, Marburg entry inh)
COc1ccc2cc3c(N)nn(C(=O)c4ccc(Cl)c([N+](=O)[O-])c4)c3nc2c1	HCMV inh -91, Marburg entry inh inconclusive
O=C1C=Cc2cccc3ccc(O)c1c23	HCV inh inconclusive, HCMV inh -68 (no result: SARS PLP yeast)
Cc1ccc(C(C)C)cc1OCC(=O)NNC(=O)Nc1ccccc1	none
COc1cccc(CN2CCC(n3cc(C(=O)N4CCCCC4)nn3)CC2)c1OC	none (no result: SARS PLP yeast, HCV inh, HCMV inh, LASV entry inh, Marburg entry inh)
COc1ccc(NS(=O)(=O)c2cc(NC(=O)c3cccnc3Cl)ccc2N2CCCC2)cc1	HCV inh inconclusive (no result: LASV entry inh, Marburg entry inh)
CCOc1cccc(CN2CCC(n3cc(C(=O)N4CCCCC4)nn3)CC2)c1O	none (no result: SARS PLP yeast, HCV inh, HCMV inh, LASV entry inh, Marburg entry inh)
CCCCCN(C(=O)CCC(=O)OCc1ccccc1Cl)c1c(N)n(CCCC)c(=O)[nH]c1=O	Marburg entry inh inconclusive (no result: HCV inh)
COc1ccc2cc3c(N)nn(C(=O)c4ccccc4[N+](=O)[O-])c3nc2c1	HCV inh inconclusive, HCMV inh -70, LASV entry inh inconclusive, Marburg entry inh inconclusive
COc1cccc(-c2cnc3c(NC=O)cc(-c4ccc(O)c(OC)c4)cn23)c1	none (no result: SARS PLP yeast, HCV inh, LASV entry inh, Marburg entry inh)
Cc1cc(C(=O)Nc2cccc3ccccc23)n(-c2ccccc2)n1	none
CC1(C)CC(N2CCCC2)=CC(=[N+]2CCCCCC2)C1	HCV inh inconclusive, FMDV inh inconclusive, HCMV inh -98, LASV entry inh inconclusive, Marburg entry inh 1.5µM
COc1cc(/C=N/NC(=O)c2cccc(S(=O)(=O)N3CCOCC3)c2)cc(OC)c1O	none
COc1ccccc1-c1nc(C#N)c(N2CCC(Cc3ccccc3)CC2)o1	HCV inh inconclusive, FMDV inh inconclusive, LASV entry inh inconclusive
COc1ccc(-n2c(C)c([N+](=O)[O-])c3ccc(O)c(CN4CCCCC4)c32)cc1	FMDV inh inconclusive, HCMV inh -73
COc1cc(Nc2nccc3[nH]c(-c4cccc(C(F)(F)F)c4)nc23)cc(OC)c1OC	none (no result: SARS PLP yeast, HCV inh, FMDV inh, LASV entry inh, Marburg entry inh)
CC(=O)Nc1c(C)nn(-c2ccccc2)c1N1CCC(C(=O)Nc2ccccc2C(F)(F)F)CC1	none (no result: SARS PLP yeast, HCV inh, Marburg entry inh)
Cc1ccc(-n2nc(CO)c(C(=O)NCCCCc3ccccc3)n2)cc1	Marburg entry inh inconclusive (no result: SARS PLP yeast, HCV inh)
COc1ccc(C(c2nnnn2Cc2ccccc2)N2CCN(c3ccccc3)CC2)cc1 (centres undefined)	HCV inh inconclusive, LASV entry inh inconclusive, Marburg entry inh inconclusive
CCOC(=O)c1nn(-c2ccc(OC)cc2)c(=O)c2c(N)scc12	LASV entry inh inconclusive
N/C(=N/OCc1cccc([N+](=O)[O-])c1)c1nonc1N	HCMV inh -60
O=C1N/C(=C/c2ccc(Br)s2)C(=O)N1c1ccccc1	HCMV inh -62, LASV entry inh inconclusive, Marburg entry inh inconclusive
CCOc1ccccc1Nc1nnc(SCC(=O)N2CCCC2)s1	HCV inh 25µM
CCCCCCCCC[n+]1cccc2c3ccccc3ccc21	HCV inh 4.5µM, LASV entry inh 2.8µM, Marburg entry inh 2µM (no result: HCMV inh)
O=C(c1cnccn1)N1CCc2ccccc2C1	HCMV inh -100
Cc1ccc2c(c1)C(c1ccc(F)cc1)N(C(=O)c1ccc(OC(C)C)cc1)CC(=O)N2 (centres undefined)	LASV entry inh inconclusive, Marburg entry inh inconclusive (no result: SARS PLP yeast, HCV inh)
CN(C)C(CNC(=O)c1cc(-c2ccco2)nc2ccccc12)c1ccccc1 (centres undefined)	SARS PLP yeast 10µM
COc1ccc(Cn2cccc(NC(=O)Nc3ccc(F)cc3)c2=O)cc1	HCV inh inconclusive, HCMV inh inconclusive (no result: LASV entry inh, Marburg entry inh)
CCC(=O)N1CCc2cc(Br)cc(S(=O)(=O)CCC(=O)NCc3ccccc3)c21	none (no result: SARS PLP yeast, HCV inh)

Screens (PubChem BioAssay)
